# Laboratory results from the supplement of paper PMC8047044.
# Several values for one entry are separate records, joined by “and”; a condition that tells them apart may be missing. Identical values can stand only once.
# Test system: Neuro-2a
# Assay: neurite formation score, plate-normalized to DMSO control mean 5.04 (score (0-8 scale)); higher = more or longer neurites
# Settings: 1 µM
# Procedure: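 Neuro-2a mouse neuroblastoma cells in PLL-coated 96-well plates were pre-treated for 1 h in DMEM(+) with each kinase inhibitor at 1 µM, then switched to serum-free DMEM(-) with inhibitor to induce neurite outgrowth and fixed about 2-3 h later. Three blinded observers scored neurite formation from 0 (no neurites) to 8 (long neurites on almost all cells).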
row,Compound,neurite formation score
1,O=C(NOC[C@H](O)CO)c1ccc(F)c(F)c1Nc1ccc(I)cc1F,4.91
2,CN1CCN(C2CCN(C(=O)Nc3cc(Oc4ccc(NC(=O)C5(C(=O)Nc6ccc(F)cc6)CC5)c(F)c4)ccn3)CC2)CC1 [Golvatinib (E7050)],4.14
3,c1cn2cc(-c3ccc4cn[nH]c4c3)nc(Nc3ccc(N4CCOCC4)cc3)c2n1,4.54
4,CNc1nc(Nc2cnn(C3CCN(C4COC4)CC3F)c2Cl)ncc1C(F)(F)F (centres undefined),4.88
5,Cc1cc(CN2CCN(c3c(Br)cnc4nc(-c5ccc(N6CCN(C)CC6)cc5)[nH]c34)CC2)no1,4.47
6,CNC(=O)c1cc(Oc2ccc(NC(=O)Nc3ccc(Cl)c(C(F)(F)F)c3)cc2)ccn1 [Sorafenib],4.24
7,CN(C)S(=O)(=O)c1ccc2c(c1)/C(=C/c1cc3c([nH]1)CCCC3)C(=O)N2,4.54
8,O=C(c1ccc(Nc2nccc(-c3cc4ccccc4s3)n2)cc1)N1CCC(N2CCCC2)CC1 [IKK-16 (IKK Inhibitor VII)],4.54
9,CN1CCN(c2ccc(C(=O)Nc3n[nH]c4ccc(Cc5cc(F)cc(F)c5)cc34)c(NC3CCOCC3)c2)CC1 [Entrectinib],2.54
10,OCCn1cc(-c2ccc3c(c2)CC/C3=N\O)c(-c2ccncc2)n1,3.69
11,O=C(Nc1ccc(-c2ccnc(Nc3ccc(N4CCOCC4)cc3)n2)cc1)C1CCCN1 (centres undefined),4.02
12,Fc1cc(-c2cccc3ncc(-c4cnn(C5CCNCC5)c4)nc23)cc(F)c1CN1CCOCC1,4.47
13,O=C1c2ccccc2-c2n[nH]c3cccc1c23,4.02
14,Nc1ncnc2n[nH]c(Nc3ccc(F)cc3)c12,4.88
15,"Cc1[nH]c(/C=C2\C(=O)Nc3ccccc32)c(C)c1CCC(=O)O [TSU-68 (SU6668,Orantinib)]",4.57
16,"CCCCCCCCCCCCCCCCCC(=O)OC[C@H](CO)OC(=O)CCCCCCCCCCCCCCCCC [1,2-Distearoyl-sn-glycerol]",4.54
17,"CO[C@H]1C[C@@H]2CC[C@@H](C)[C@@](O)(O2)C(=O)C(=O)N2CCCC[C@H]2C(=O)O[C@H]([C@H](C)C[C@@H]2CC[C@@H](OP(C)(C)=O)[C@H](OC)C2)CC(=O)[C@H](C)/C=C(\C)[C@@H](O)[C@@H](OC)C(=O)[C@H](C)C[C@H](C)/C=C/C=C/C=C/1C [Ridaforolimus (Deforolimus, MK-8669)]",4.21

row,Compound,neurite formation score
1,Cc1cccc(CC(=O)N2CCc3c2ccc(-c2cn(C)c4ncnc(N)c24)c3F)n1,4.21
2,O=C(Nc1cccc(Nc2ncc(Br)c(NCCc3cnc[nH]3)n2)c1)N1CCCC1,3.91
3,COc1cc(N2CCC(N(C)C)CC2)ccc1Nc1ncc(Cl)c(Nc2ccccc2P(C)(C)=O)n1,4.57
4,Cc1ccc(Nc2nccc(N(C)c3ccc4c(C)n(C)nc4c3)n2)cc1S(N)(=O)=O,3.91
5,CC(C)(C)c1nc(-c2cccc(NS(=O)(=O)c3c(F)cccc3F)c2F)c(-c2ccnc(N)n2)s1,5.02 and 5.29
6,O=C(NCCO)c1cccc(-c2cc(Nc3ccc(OC(F)(F)F)cc3)ncn2)c1,5.63
7,c1cc(-c2cnn3cc(-c4ccc(OCCN5CCCCC5)cc4)cnc23)ccn1 [Dorsomorphin 2HCl],4.96
8,Oc1ccc(-c2nc(-c3ccc(F)cc3)c(-c3ccncc3)[nH]2)cc1,4.57
9,COc1cc(N2CCC(N3CCN(C)CC3)CC2)ccc1Nc1ncc(Cl)c(Nc2ccccc2S(=O)(=O)C(C)C)n1,2.24
10,COc1ccc(C(=O)Nc2sc3c(c2C(N)=O)CCCC3)cc1OC,4.57
11,O=C(c1ccc(F)c(F)c1Nc1ccc(I)cc1F)N1CC(O)([C@@H]2CCCCN2)C1 [Cobimetinib],3.24
12,Cc1cc2c(F)c(Oc3ncnn4cc(OC[C@@H](C)OC(=O)[C@H](C)N)c(C)c34)ccc2[nH]1,3.57
13,Cc1ccc([N+](=O)[O-])cc1S(=O)(=O)N(C)/N=C/c1cnc2ccc(Br)cn12,4.54
14,O=C(Nc1ccc2[nH]nc(-c3ccncc3)c2c1)[C@@H]1CCN(CC(=O)N2CCN(c3ccc(-c4ncccn4)cc3)CC2)C1,3.8
15,Nc1nccc(-c2c(-c3ccc(F)cc3)ncn2C2CCCCC2)n1,5.02
16,C=CC(=O)Nc1cccc(Nc2nc(Nc3ccc(NC4CN(CCF)C4)cc3OC)ncc2C(F)(F)F)c1,4.88
17,C[C@@]1(C(=O)Nc2ccc(F)nc2)CCCN1c1nc(Nc2cc(C3CC3)n[nH]2)c2cccn2n1,4.57
